# From PubChem
# A selection: hits, their analogues and other compounds. The true share with any hit is near 14%.
# AID923 – qHTS Assay for Allosteric/Competitive Inhibitors of Caspase-1: Spectroscopic Profiling in AFC Spectral Region; compound fluorescence, AFC spectral region (405/520 nm); 75,000 compounds, 1.1% hits; Potency, µM (top dose mostly 57.5 µM), for inactives: at the top dose fluorescence increase, most hits filed as activators; further: potency means the concentration at half of the fitted maximal effect; 0% is about no effect
#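 Compound autofluorescence profiled at 405 nm ex/520 nm em during kinetic caspase 1 run (50 nM enzyme, 5 uM Ac-WEHD-AFC, HEPES pH 7.5, 10 mM DTT). Titration up to 57 uM; baseline from regression intercept, normalized to AFC standard curve.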
# HSD17B inhib – qHTS Assay for Inhibitors of HSD17B4, hydroxysteroid (17-beta) dehydrogenase 4; Potency, µM (highest dose often 57.1 µM), for the others: top-dose activity change, negative = inhibition, usual class: inhibitors; recombinant HSD17B10, NADH fluorescence kinetic; 75,000 compounds, 7.6% hits; 3-hydroxyacyl-CoA dehydrogenase type-2 (Homo sapiens), Q99714;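 further: the protocol describes HADH2 (HSD17B10) and not the HSD17B4 of the title; potency means the concentration at half of the fitted maximal effect; on the % scale 0 is the no-effect control and ±100 the full control effect; nearly all actives have a fitted effect of over 70% in size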
#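 20 nM HADH2, pH 9.0 Tris/Tween; cpd preinc 15 min RT; start w/ 1 mM NAD+ + 90 uM b-hydroxybutyryl-CoA; kinetic fluor ex360/em450 q30s x 4 min; delta last-first.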
# HADH2 inhib – qHTS Assay for Inhibitors of HADH2 (Hydroxyacyl-Coenzyme A Dehydrogenase, Type II). recombinant HADH2, NADH fluorescence, beta-hydroxybutyryl-CoA. 3-hydroxyacyl-CoA dehydrogenase type-2 (Homo sapiens), Q99714. Potency, µM (top dose mostly 57.1 µM), inactives show at the highest dose activity change, negative = inhibition, hits mostly inhibitors. 73,000 compounds, 3.4% hits; further: potency means the concentration at half of the fitted maximal effect; on the % scale 0 is the no-effect control and ±100 the full control effect; nearly all actives have a fitted effect of over 60% in size
# Target sequence (Q99714 whole entry, looked up, one chain of several): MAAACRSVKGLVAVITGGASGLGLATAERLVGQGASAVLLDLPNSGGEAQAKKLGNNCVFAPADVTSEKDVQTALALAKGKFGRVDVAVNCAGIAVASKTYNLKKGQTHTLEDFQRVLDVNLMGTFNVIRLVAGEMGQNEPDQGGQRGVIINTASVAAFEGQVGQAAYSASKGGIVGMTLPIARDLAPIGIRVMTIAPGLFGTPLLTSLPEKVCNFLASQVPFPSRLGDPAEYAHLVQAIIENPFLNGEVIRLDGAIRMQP
#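 His-tagged recombinant enzyme from E. coli, 20 nM, preincubated 15 min RT with compound; reaction started with 1 mM NAD+ and 90 uM beta-hydroxybutyryl-CoA in 100 mM Tris-HCl pH 9.0. NADH fluorescence (ex 360/em 450) read over 4 min; last-minus-first difference.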
# CRE Fsk mod – Cell signaling CRE-BLA (Fsk stim); CHO CRE-bla reporter (cAMP response element driving beta-lactamase), forskolin EC10, beta-lactamase ratio; Potency, µM (highest dose often 38.2 µM), inactives show top-dose activity change, negative = inhibition, usual class: activators; 71,000 compounds, 2.5% hits; active means well fitted activation curve with a large enough effect in the signal ratio, with a control signal flat, not every such curve was filed as active; inconclusive means small, poorly fitted or top-dose-only effect, or effect the other way, or a change in a side signal; the % refers to the signal ratio; further: potency means the concentration at half of the fitted maximal effect; % of control where 0% means no effect
#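 Modulation of forskolin-driven signalling is measured in CHO cells carrying a CRE-controlled beta-lactamase reporter. Cells are stimulated with EC10 NKH 477 in the presence of titrated compound for 3 h at 37 °C, then loaded with CCF4 for 2 h at room temperature.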
# A350 autofl – qHTS Assay for Spectroscopic Profiling in A350 Spectral Region. Compound autofluorescence, 340/450 nm, Alexa 350 dye-equivalents; active compounds read high. max dye-equivalent concentration, M. 59,000 compounds, 11% hits. AID 590, 2007; in the data active means max dye-equivalent concentration above about 10 nM; inconclusive means mostly about 1.1 nM to 9.6 nM
# 4-MU autofl – qHTS Assay for Spectroscopic Profiling in 4-MU Spectral Region; compound autofluorescence, 340/450 nm, 4-MU equivalents; active compounds read high; max dye-equivalent concentration, M; 59,000 compounds, 11% hits; in the data active means max dye-equivalent concentration above about 10 nM; inconclusive means mostly about 1.1 nM to 9.6 nM
#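 Compounds in 100 mM Tris, pH 8.0, incubated 15 min at room temperature, then fluorescence read at 340 nm excitation/450 nm emission. Signal converted to 4-MU dye-equivalent concentration using an on-plate six-point 4-MU standard curve.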
# * hit, by the source's call; i = inactive; ? = inconclusive; nt = not tested or not shown; [ ] = remark or other dose. Unless noted, the call rests on the fitted dose curve; in most records, active means well fitted curve in the direction sought with a large enough effect; inconclusive means small, poorly fitted or top-dose-only effect, or another doubt; inactive means no such curve, though single readings can be large; an effect the other way counts as inactive or inconclusive.
SMILES,AID923,HSD17B inhib,HADH2 inhib,CRE Fsk mod,A350 autofl,4-MU autofl
CS(=O)(=O)N1CCC2(CCN(Cc3ccc(C#N)cc3)CC2)CC1,3%,10%,-2%,7%,i,i
CN(C)c1ccc(-c2nnn(CC(=O)N3c4ccccc4CCc4ccccc43)n2)cc1,0%,25µM*,32µM*,-1%,?,i
O=C1c2ccccc2NC(c2ccccc2)N1Cc1ccco1 (stereo not given),10%,32µM*,25µM*,-6%,nt,nt
CCc1c(C)nc2[nH]nc(-c3ccccc3C)n2c1=O,0%,32µM*,5%,3%,i,i
O=C(Nn1cnnc1)c1ccccc1CCc1ccccc1,3%,4%,6%,-7%,5.1e-08M*,4.2e-08M*
CCCC[C@H](CC)CN1CN(C[C@@H](CC)CCCC)CC(C)(N)C1,-3%[25.7 µM],0%[25.6 µM],10%[25.6 µM],-7%[17.1 µM],2e-08M*,2.3e-08M*
O=C(NCCc1ccccc1)C1CCN(S(=O)(=O)c2cccc3nsnc23)CC1,-1%,1%,8%,2%,i,i
Cc1nc(SCC#N)c2c(C)c(C)sc2n1,2%,-1%,12%,2µM*,i,i
CCN(CC)CC(=O)Nc1ccc(-c2nc3cc(NC(=O)CN(CC)CC)ccc3o2)cc1,0%,13µM*,?,1%,1.6e-08M*,1.2e-08M*
NC(=O)c1c(NC(=O)CSc2nnc(-c3ccccc3)n2CC2CCCO2)sc2c1CCC2 (stereo not given),10%,-38%,?,?,i,i
O=C(c1csnn1)N1CCC2(CC1)CN(c1ccccc1)C2,0%,-7%,7%,6%,i,i
CCOC(=O)c1cnc2c(C#N)c(C)nn2c1C,1%,25µM*,3%,22%,?,?
C=C(C)[C@H]1CC[C@]2(CO)CC[C@]3(C)[C@@H](CC[C@H]4[C@@]5(C)CC[C@@H](O)C(C)(C)[C@@H]5CC[C@@]43C)[C@H]12,0%[25.7 µM],-1%[25.6 µM],0%[25.6 µM],-4%[17.1 µM],i,i
O=C(Nc1ccc2oc(-c3cccnc3)nc2c1)c1cccnc1,1%,?,6%,7%,?,?
COCCCNc1oc(COc2ccc(Cl)cc2Cl)nc1C#N,20%,-7%,-17%,?,?,?
O=C(O)[C@@H]1CCCN1,-2%[11.5 µM],1%[11.4 µM],12%[11.4 µM],2%[7.6 µM],i,i
CCOC(=O)c1oc2ccccc2c1NC(=O)C1CCCCC1,0%,?,6%,?,?,?
COc1ccccc1C(=O)n1nc(-c2ccccc2)nc1NCc1ccco1,0%,30%,1%,-17%,i,i
CC(=O)Nc1cccc(NC(=O)c2oc3ccccc3c2C)c1,-2%,4%,1%,nt,nt,nt
Cn1c(=O)c2c(SCc3ccccn3)nc(C3CC3)nc2n(C)c1=O,0%,-2%,0%,2µM*,nt,nt
COc1ccccc1CN1CC2(CCN(S(C)(=O)=O)CC2)C1,-1%,4%,4%,3%,i,i
COC1=CC(=O)C[C@@H](C)[C@@]12Oc1c(Cl)c(OC)cc(OC)c1C2=O,nt,nt,1%,-10%,?,i
COc1nc(-c2ccc(C)cc2)ccc1-c1noc(-c2cccnc2)n1,3%,?,55%,?,1.4e-08M*,1.3e-08M*
COc1cc(C(=O)Nc2cccc3ncccc23)cc(OC)c1OC,1%,25µM*,-4%,?,5.7e-07M*,5.1e-07M*
CCn1c(=O)c(C(=O)CN2CCOCC2)c(N)n(Cc2ccccc2)c1=O,3%,-4%,-3%,?,1.8e-08M*,1.8e-08M*
